The source of these data is PubChem BioAssay (NCATS).

“And” between values parts separate entries of the source, which are not always exact repeats. Equal entries are not always repeated. Results filed as inconclusive are left out. The source made the active and inactive calls. Unless noted, calls come from the whole dose curve; as a rule, active = well fitted curve in the direction sought with a large enough effect; inconclusive = small, poorly fitted or top-dose-only effect, or another doubt; inactive = no such curve, though single readings can be large; an effect the other way counts as inactive or inconclusive.

Test [1] in a line: qHTS assay for small molecule agonists of the antioxidant response element (ARE) signaling pathway measured by Nrf2-dependant transcriptional activity - cell viability counter screen (AID 720653; active = well fitted curve in the direction sought with a large enough effect in the repeat runs; an effect the other way counts as inactive or inconclusive; note: % is set by controls: 0 for no effect and ±100 for the full control effect). The conditions noted are these: ARE-bla HepG2 viability, CellTiter-Glo ATP luminescence, 16 h; max response: stronger effect = lower value. The gist of the method: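 Cytotoxicity counter screen: intracellular ATP quantified by CellTiter-Glo luminescence in the same ARE-bla HepG2 plates, after 16 h compound exposure and a 2 h beta-lactamase substrate step.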

A short description of test [2]: qHTS assay for cell viability of HEK293 cells (AID 743288). Note: % is set by controls: 0 for no effect and ±100 for the full control effect; nearly all actives have a fitted effect of over 50% in size. The conditions noted are these: ATP luminescence (CellTiter-Glo), 18 h; max response: stronger effect = lower value. Summed up:
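Parental HEK293 cells were seeded at 2,000 cells/well, rested at least 5 h at 37 C, then exposed to compounds in DMSO for 18 h at 37 C. Viability was read as ATP-dependent luciferase luminescence after 30 min at room temperature.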

Test [3] in a line: qHTS assay for cell viability of the p53RE-bla HCT-116 cell line (AID 743292). Note: % is set by controls: 0 for no effect and ±100 for the full control effect; nearly all actives have a fitted effect of over 55% in size. The gist of the method:
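In this qHTS counter-screen, metabolically competent p53RE-bla HCT-116 cells were counted via their ATP content. Compounds were applied for 16 h at 37 C and luciferase-coupled luminescence was measured.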

Test [4] in a line: qHTS profiling of the MIPE4 collection as inhibitors of Plasmodium falciparum (3D7) proliferation (AID 743344; call rule not given here;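 note: scaled between DMSO vehicle wells and 0.29 µM artemisinin as full inhibition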). Conditions: P. falciparum 3D7 in erythrocytes, SYBR Green DNA fluorescence, 72 h; at 28.5 µM (top of the series) unless noted. The gist of the method: (§1)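 Erythrocytes infected with P. falciparum (0.3% parasitemia, 2.5% hematocrit) incubated with compounds 72 h at 37 C, 5% CO2. Lysis with saponin/Triton buffer containing SYBR Green I, overnight at room temperature in the dark; DNA fluorescence (485/535 nm) normalised to 0.29 uM artemisinin and DMSO.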

The nature of test [5]: qHTS profiling of the MIPE4 collection as inhibitors of Plasmodium falciparum (DD2) proliferation (AID 743345; call rule not given here). Conditions: P. falciparum Dd2 in erythrocytes, SYBR Green DNA, 72 h; at 28.5 µM (top of the series) unless noted. Summed up: as §1
Test [6] can be described thus: qHTS profiling of the MIPE4 collection as inhibitors of Plasmodium falciparum (DD2) proliferation (Rep 2) (AID 743346; call rule not given here). Conditions: P. falciparum Dd2 in erythrocytes, SYBR Green DNA, 72 h; at 28.5 µM (top of the series) unless noted. Summed up: as §1
A short description of test [7]: qHTS profiling of the MIPE4 collection as inhibitors of Plasmodium falciparum (HB3) proliferation (AID 743347; call rule not given here;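 note: plate controls were DMSO vehicle wells for no effect and artemisinin wells for full effect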). Conditions: P. falciparum HB3 in erythrocytes, SYBR Green DNA, 72 h; at 28.5 µM (top of the series) unless noted. Summed up: as §1
Test [8] can be described thus: High-throughput drug toxicity screening in the BPDCN cell line Gen2.2 (AID 1224824; call rule not given here;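 note: cells exposed to compounds for 48 h before reading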). Conditions: Gen2.2 BPDCN cells; at 45.8 µM (top of the series) unless noted. The gist of the method:
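Gen2.2 cells (500/well) in phenol red-free RPMI with 10% FBS were exposed to compounds for 48 h at 37 °C, 5% CO2. Viability was read by CellTiter-Glo luminescence and normalized to DMSO (100%) and 9.2 uM bortezomib (0%).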

The nature of test [9]: High-throughput drug toxicity screening in the BPDCN cell line Cal-1 (AID 1224825; call rule not given here). The conditions noted are these: Cal-1 BPDCN cell viability, qHTS; at 45.8 µM (top of the series) unless noted. The gist of the method: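 500 Cal-1 cells/well, RPMI + glutamine + 10% FBS (phenol red-free); cpd added by pin tool; 48 h, 37C, 5% CO2; CTG 15 min RT, lumi read. Normalised: DMSO 100%, bortezomib 9.2 uM 0%.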

A short description of test [10]: qHTS assay for measurement of the activity of small molecule inhibitors on Zika virus induced Caspase-3 activity in human iPSC derived neural progenitor cells (hNPCs) (AID 1224857). Note: % of control where 0% means no effect; nearly all actives have a fitted effect of over 65% in size. Summed up:
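Quantitative HTS format: human iPSC neural progenitors, 1 h compound pretreatment, ZIKV 2 FFU/cell for 6 h at 37 C. Percent inhibition derived from luminescent caspase-3/7 signal between uninfected and infected controls.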

Test [11] in a line: qHTS assay for measurement of the activity of small molecule inhibitors on Zika virus induced Caspase-3 activity in human astrocytoma cells (AID 1224859).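 Note: plate controls were ZIKV-infected untreated cells for no effect and uninfected cells for full effect.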 The gist of the method:
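Readout is luminescence from Caspase-Glo 3/7 added after a 6 h ZIKV infection (2 FFU/cell) of compound-pretreated (1 h) SNB-19 cells; data expressed as % inhibition versus uninfected and infected wells.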

A short description of test [12]: qHTS Screen of the MIPE 4.0 Collection Against Ewings Sarcoma (RDES) (AID 1259252). Note: nearly all actives have a fitted effect of over 35% in size. Note: potency is the fitted concentration of half-maximal effect. Summed up: (§2)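 CellTiter-Glo luminescence after 48 h compound exposure (titration) gave viability; percent activity used DMSO-treated cells as no inhibition and medium-only wells as full inhibition. Cells grown in RPMI/5% FBS, dosed 4 h post-seeding.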
Test [13] is described as follows: qHTS Screen of the MIPE 4.0 Collection Against Ewings Sarcoma (EW8) (AID 1259255).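 For viability: 100% = DMSO-treated cells and 0% = medium-only wells without cells.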 Note: nearly all actives have a fitted effect of over 35% in size. Note: potency is the fitted concentration of half-maximal effect. The gist of the method:
as §2

The target of test [14] is T1, Hexokinase-4 (Homo sapiens) + Glucokinase regulatory protein (Homo sapiens) (UniProt P35557+Q14397). Description: qHTS assay for inhibitors of recombinant human GCK-GKRP interaction: Diaphorase-coupled assay (AID 743205). The gist of the method: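 GST-GCK (10 nM) with FLAG-GKRP (10 nM), 5 mM glucose and 0.4 mM ATP in pH 7.6 Hepes; compounds preincubated 20 min with substrate. G6PDH/diaphorase coupling converts resazurin to resorufin, read kinetically (ex 525/em 590 nm) for 30 min.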

Test [15] concerns the target T1, Hexokinase-4 (Homo sapiens) + Glucokinase regulatory protein (Homo sapiens). The experiment in a line: qHTS assay for inhibitors of recombinant human GCK-GKRP interaction: ADP-Glo assay (AID 743206).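 Note: plate controls were DMSO plus enzyme for no effect and no enzyme for full effect.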 The gist of the method: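 GST-GCK and FLAG-GKRP (15 nM each in the dispensed mix, with 2 uM S6P) react with 0.4 mM ATP and 5 mM glucose (final) in Hepes pH 7.6 for 60 min at room temperature. ADP is measured by ADP-Glo luminescence.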

Test [16] has the same target. Description: qHTS assay for inhibitors of recombinant human GCK-GKRP interaction: HTRF assay (AID 743207).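 Note: 0% = DMSO with GCK present and -100% = DMSO wells lacking GCK.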 The gist of the method: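 GST-GCK and FLAG-GKRP (5 nM each) were combined with 2 uM S6P in pH 7.1 Hepes/MgCl2/KCl/DTT buffer, then compound and anti-FLAG XL665/anti-GST K antibodies were added. After 60 min at room temperature, HTRF 665/615 nm emission was read.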

The nature of test [17]: qHTS Assay for Identifying Gametocytocidal Compounds (AID 743244).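 Note: % is set by controls: 0 for no effect and ±100 for the full control effect; actives lower the fluorescent signal which means gametocytes are killed.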 The conditions noted are these: P. falciparum 3D7 stage III-V gametocytes, alamarBlue, 72 h; max response: stronger effect = lower value. The gist of the method:
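A resazurin-based viability read-out was applied to mature P. falciparum gametocytes: 72 h compound treatment, then 24 h dye incubation, with falling fluorescence signalling gametocytocidal effect.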

A short description of test [18]: qHTS Screen of the MIPE 4.0 Collection Against Ewings Sarcoma (TC71) (AID 1259253). Note: nearly all actives have a fitted effect of over 40% in size. Note: potency is the fitted concentration of half-maximal effect. Summed up: as §2

T1 sequence (P35557 whole entry, looked up): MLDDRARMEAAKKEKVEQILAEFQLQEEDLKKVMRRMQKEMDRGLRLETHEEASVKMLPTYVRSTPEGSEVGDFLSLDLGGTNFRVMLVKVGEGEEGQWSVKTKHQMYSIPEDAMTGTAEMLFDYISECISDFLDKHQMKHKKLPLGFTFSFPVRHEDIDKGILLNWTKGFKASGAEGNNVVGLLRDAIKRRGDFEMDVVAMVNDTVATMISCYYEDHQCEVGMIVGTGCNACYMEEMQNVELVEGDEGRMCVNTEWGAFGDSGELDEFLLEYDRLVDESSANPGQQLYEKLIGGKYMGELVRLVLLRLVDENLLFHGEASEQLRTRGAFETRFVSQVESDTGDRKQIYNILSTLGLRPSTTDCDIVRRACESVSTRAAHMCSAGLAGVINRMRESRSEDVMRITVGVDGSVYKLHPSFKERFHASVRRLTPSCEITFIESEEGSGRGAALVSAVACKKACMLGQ
T1 sequence (Q14397 whole entry, looked up): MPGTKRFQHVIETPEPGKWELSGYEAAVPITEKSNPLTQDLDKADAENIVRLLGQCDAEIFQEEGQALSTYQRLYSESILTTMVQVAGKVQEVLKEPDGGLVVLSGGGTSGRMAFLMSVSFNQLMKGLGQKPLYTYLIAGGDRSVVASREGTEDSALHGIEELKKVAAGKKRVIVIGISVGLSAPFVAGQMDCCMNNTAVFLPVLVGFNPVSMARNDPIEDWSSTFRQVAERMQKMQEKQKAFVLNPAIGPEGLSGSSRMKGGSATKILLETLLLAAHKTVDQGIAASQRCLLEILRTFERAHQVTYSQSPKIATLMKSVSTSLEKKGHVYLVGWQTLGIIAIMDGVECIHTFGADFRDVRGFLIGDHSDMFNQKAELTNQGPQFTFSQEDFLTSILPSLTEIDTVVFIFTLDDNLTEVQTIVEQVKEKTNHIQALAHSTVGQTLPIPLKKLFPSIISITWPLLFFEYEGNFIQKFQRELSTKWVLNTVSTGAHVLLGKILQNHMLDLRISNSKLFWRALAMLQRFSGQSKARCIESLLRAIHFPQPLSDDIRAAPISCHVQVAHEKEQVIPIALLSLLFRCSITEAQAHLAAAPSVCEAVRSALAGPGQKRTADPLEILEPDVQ

`Nc1ccc(S(N)(=O)=O)cc1`: the max response in test [1] was 0.534% (inactive); in test [2], -1.9% (inactive). For the same compound, the Potency entry in test [3], in [10], in [11], in [12] and in [13] was “inactive” throughout. The same compound returned a parasite growth, % of DMSO control in test [4] of 105%. The parasite growth remaining, % of DMSO control (lower = more inhibition) in [5] came out at 15.1%. In test [6], this compound displayed a parasite growth, % of control (lower = inhibition) of 95.9%. For the same compound, the growth, % of control in test [7] stood at 102%. In test [8], the cell viability, % of control (lower = more cytotoxic) turned out to be 169%. The viability (% of control) in test [9] is 112%.
With `Nc1nc(OCc2ccccc2)c2[nH]cnc2n1`, the outcome in test [14], in [15] and in test [16] was inactive. In addition, the max response in test [17] was 13.4% (inactive). Moreover, in test [8], the cell viability, % of control (lower = more cytotoxic) amounted to 56%. Besides, the viability (% of control) in test [9] was found to be 39.4%. Also, the Potency result in test [10] and in test [11] was “inactive” each time. In addition, the Potency was 13.2 µM (active) in test [18] and 26.4 µM (active) in test [13].
As to `Cc1cc2cc3c(C)cc(=O)oc3c(C)c2o1`, the max response in test [17] was 13.8% (inactive). The parasite growth, % of DMSO control in [4] worked out at 93%. Moreover, in test [5], the parasite growth remaining, % of DMSO control (lower = more inhibition) amounted to 95.8%. The same compound displayed a parasite growth, % of control (lower = inhibition) in test [6] of 91.1%. Besides, the growth, % of control in [7] is 76.7%. Besides, the cell viability, % of control (lower = more cytotoxic) in test [8] came to 16.3%. Moreover, the viability (% of control) in test [9] came to 8.43%. For the same compound, the Potency result in test [10] and in test [11] was “inactive” each time. In addition, the Potency in test [12] was 7.43 µM (active); in test [18] it was 11.8 µM (active).
In the case of `Cc1ccc(S(=O)(=O)NC(=O)NN2CC3CCCC3C2)cc1` (centres undefined), the max response in test [17] was 2.23% (inactive). The parasite growth, % of DMSO control in test [4] is 14%. Also, the parasite growth remaining, % of DMSO control (lower = more inhibition) in test [5] turned out to be 13.9%. The same compound displayed a parasite growth, % of control (lower = inhibition) in test [6] of 16.9%. The same compound had a growth, % of control in [7] of 7.17%. The cell viability, % of control (lower = more cytotoxic) in test [8] amounted to 109%. Also, the viability (% of control) in test [9] came to 35.2%. The Potency result in test [10] and in test [11] was “inactive” throughout. For the same compound, the Potency is 18.7 µM (active) in test [12] and 16.6 µM (active) in test [18].
`O=C(O)CCNC(=O)c1ccc(N=Nc2ccc(O)c(C(=O)O)c2)cc1` showed a parasite growth, % of DMSO control in test [4] of 57.4%. In addition, the parasite growth remaining, % of DMSO control (lower = more inhibition) in [5] amounted to 108%. The compound further displayed a parasite growth, % of control (lower = inhibition) in test [6] of 88.5%. Further, in test [7], the growth, % of control turned out to be 73.4%. Further, the cell viability, % of control (lower = more cytotoxic) in test [8] was found to be 171%. In addition, the viability (% of control) in [9] was 130%. For the same compound, the Potency result in test [10] and in test [11] was “inactive” each time. Moreover, the Potency in test [12] and in [18] was 9.35 µM (active) in each case.
For `N=C(N)c1ccc2cc(OC(=O)c3ccc(N=C(N)N)cc3)ccc2c1`, in test [17], the max response is 6.62% (inactive). This compound also displayed a parasite growth, % of DMSO control in [4] of 6.93%. Further, in test [5], the parasite growth remaining, % of DMSO control (lower = more inhibition) came out at 9.8%. Further, the parasite growth, % of control (lower = inhibition) in test [6] was determined as 14%. Also, the growth, % of control in test [7] worked out at 12.8%. Besides, in [8], the cell viability, % of control (lower = more cytotoxic) is 175%. Moreover, the viability (% of control) in test [9] was found to be 102%. In addition, the Potency entry in test [10], in [11], in test [12] and in test [13] was “inactive” each time.
The compound `CC1=C(C)C(=O)C(C(CCCCCC(=O)O)c2ccccc2)=C(C)C1=O` (centres undefined) registered a parasite growth, % of DMSO control in test [4] of 50.6%. The parasite growth remaining, % of DMSO control (lower = more inhibition) in test [5] was found to be 87.9%. This compound also showed a parasite growth, % of control (lower = inhibition) in test [6] of 46%. Further, the growth, % of control in [7] came out at 74.4%. Also, the cell viability, % of control (lower = more cytotoxic) in test [8] came to 195%. Besides, in test [9], the viability (% of control) stood at 115%. For the same compound, the Potency result in test [10], in test [11], in test [12], in test [18] and in [13] was “inactive” each time.
`COc1c2occc2cc2ccc(=O)oc12`: the max response in [1] was -6.22% (inactive) and 0.264% (inactive); in test [17] it was 12.3% (inactive); in test [2], 1.56% (inactive) and -7.55% (inactive). The Potency result in test [3], in [10], in test [11], in test [12] and in [13] was “inactive” in each case. In addition, the cell viability, % of control (lower = more cytotoxic) in test [8] worked out at 109%. For the same compound, in test [9], the viability (% of control) was 93.5%.
Turning to `Cc1ccc(Nc2nccc(N(C)c3ccc4c(C)n(C)nc4c3)n2)cc1S(N)(=O)=O`, in [17], the max response is 45.8% (inactive). In [8], the cell viability, % of control (lower = more cytotoxic) amounted to 355%. In addition, in test [9], the viability (% of control) was 62.5%. Besides, the Potency result in [10], in test [11] and in test [13] was “inactive” each time. Moreover, the Potency in test [12] was 11.8 µM (active).
